Experimental findings from publication PMC7862700, “An all-to-all approach to the identification of sequence-specific readers for epigenetic DNA modifications on cytosine” are described below.

What all share (assay): DAPPL (digital affinity profiling via proximity ligation, sequencing); 10 mM Tris-HCl pH 7.5, 50 mM NaCl, 1 mM DTT, 4% glycerol, room temperature, 30 min; GST-TFs on glutathione beads, 16-mer random dsDNA library, 0.1% formaldehyde crosslink after washing; high values mean tight binding
The target of one test is T1, FEV (Homo sapiens, UniProt Q99581 1-238).
T1 sequence: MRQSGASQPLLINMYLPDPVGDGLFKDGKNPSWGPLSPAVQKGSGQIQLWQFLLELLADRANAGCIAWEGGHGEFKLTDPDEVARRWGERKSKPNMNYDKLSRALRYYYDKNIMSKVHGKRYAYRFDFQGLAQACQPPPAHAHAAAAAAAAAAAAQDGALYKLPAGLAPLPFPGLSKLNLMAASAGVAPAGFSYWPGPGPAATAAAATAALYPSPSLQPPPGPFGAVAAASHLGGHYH
To be noted: protein: recombinant; tags: N-terminal GST; dsDNA, one strand shown. The procedure, abridged:
(§1)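 In yeast, human transcription factors were expressed with a GST fusion, then pulled down on glutathione beads and given DNA barcodes. Pooled with a tag-only sample, they were exposed to 200 nmole of a 16-mer random double-stranded DNA library (Tris/NaCl/DTT/glycerol buffer, room temperature, 30 min), washed, crosslinked with 0.1% formaldehyde, proximity-ligated using BsaI/T4 ligase for 1 h at 37 °C, PCR-amplified and read on an Illumina NextSeq500. Each hexamer's frequency of reads for a factor, divided by the matching frequency for the tag-only sample, gives the binding signal.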

In a further test the target is ETV5 (Homo sapiens, UniProt P41161 1-510). Conditions: protein: recombinant; tags: N-terminal GST; dsDNA, one strand shown. In a few lines:
as §1

Another test has as its target HSF1 (Homo sapiens, UniProt Q00613 1-529). Conditions: protein: recombinant; tags: N-terminal GST; chain copies: 3; dsDNA, one strand shown. In a few lines: as §1
For a further test, the target named is T2, SPIC (Homo sapiens, UniProt Q8N5J4 1-248).
T2 sequence: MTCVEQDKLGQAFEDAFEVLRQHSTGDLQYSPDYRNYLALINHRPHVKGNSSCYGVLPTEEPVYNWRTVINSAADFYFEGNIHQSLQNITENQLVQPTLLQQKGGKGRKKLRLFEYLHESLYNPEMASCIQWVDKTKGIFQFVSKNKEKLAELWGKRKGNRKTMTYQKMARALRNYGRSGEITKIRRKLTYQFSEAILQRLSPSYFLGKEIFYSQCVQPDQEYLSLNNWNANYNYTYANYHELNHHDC
Conditions: protein: recombinant; tags: N-terminal GST; dsDNA, one strand shown. In a few lines: as §1

The next test has as its target ELF4 (Homo sapiens, UniProt Q99607 1-663). Conditions: protein: recombinant; tags: N-terminal GST; dsDNA, one strand shown. In a few lines: as §1
Another test has as its target T3, ELK4 (Homo sapiens, UniProt P28324-2 1-405).
T3 sequence: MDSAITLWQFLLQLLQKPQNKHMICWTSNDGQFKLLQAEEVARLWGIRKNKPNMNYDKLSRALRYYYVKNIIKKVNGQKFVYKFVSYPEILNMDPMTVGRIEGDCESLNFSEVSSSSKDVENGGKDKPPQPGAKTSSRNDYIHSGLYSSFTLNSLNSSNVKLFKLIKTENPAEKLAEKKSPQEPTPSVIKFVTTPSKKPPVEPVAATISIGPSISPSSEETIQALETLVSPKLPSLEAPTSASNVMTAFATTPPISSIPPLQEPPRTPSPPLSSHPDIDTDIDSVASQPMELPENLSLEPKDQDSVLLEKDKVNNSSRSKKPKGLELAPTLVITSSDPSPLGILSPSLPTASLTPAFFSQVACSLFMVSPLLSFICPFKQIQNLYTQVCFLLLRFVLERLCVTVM
Conditions: protein: recombinant; tags: N-terminal GST; dsDNA, one strand shown. The procedure, abridged: as §1

The next test deals with T4, ETV2 (Homo sapiens, UniProt O00321 1-342).
T4 sequence: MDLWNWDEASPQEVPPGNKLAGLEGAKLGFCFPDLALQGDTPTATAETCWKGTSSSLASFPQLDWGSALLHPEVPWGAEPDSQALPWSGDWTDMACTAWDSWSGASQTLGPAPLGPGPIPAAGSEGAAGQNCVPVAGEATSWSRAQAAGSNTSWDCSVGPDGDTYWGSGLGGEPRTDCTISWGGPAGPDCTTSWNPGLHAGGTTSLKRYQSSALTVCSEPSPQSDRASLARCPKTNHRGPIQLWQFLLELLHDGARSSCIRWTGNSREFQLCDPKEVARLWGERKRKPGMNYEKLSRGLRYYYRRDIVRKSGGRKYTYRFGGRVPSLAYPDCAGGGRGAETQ
Conditions: protein: recombinant; tags: N-terminal GST; dsDNA, one strand shown. The procedure, abridged: as §1

For a further test, the target named is T5, ELF3 (Homo sapiens, UniProt P78545 1-371).
T5 sequence: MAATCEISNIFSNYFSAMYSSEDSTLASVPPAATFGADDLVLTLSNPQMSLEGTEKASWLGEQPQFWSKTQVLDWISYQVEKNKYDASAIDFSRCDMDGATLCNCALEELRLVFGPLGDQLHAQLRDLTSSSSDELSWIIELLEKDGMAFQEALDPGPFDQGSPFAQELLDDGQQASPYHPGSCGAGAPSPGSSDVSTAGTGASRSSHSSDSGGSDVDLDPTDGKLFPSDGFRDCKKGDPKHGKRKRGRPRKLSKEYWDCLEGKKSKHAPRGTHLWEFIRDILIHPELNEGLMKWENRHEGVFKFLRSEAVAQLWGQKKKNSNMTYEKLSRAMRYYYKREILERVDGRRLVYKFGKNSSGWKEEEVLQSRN
To be noted: protein: recombinant; tags: N-terminal GST; dsDNA, one strand shown. In a few lines: as §1

A further test has as its target CRX (Homo sapiens, UniProt O43186 1-299). Conditions: protein: recombinant; tags: N-terminal GST; dsDNA, one strand shown. In a few lines:
as §1

Another test has as its target ETV1 (Homo sapiens, UniProt P50549 1-477). To be noted: protein: recombinant; tags: N-terminal GST; dsDNA, one strand shown. In a few lines:
as §1

The next test deals with T6, ERF (Homo sapiens, UniProt P50548 1-548).
T6 sequence: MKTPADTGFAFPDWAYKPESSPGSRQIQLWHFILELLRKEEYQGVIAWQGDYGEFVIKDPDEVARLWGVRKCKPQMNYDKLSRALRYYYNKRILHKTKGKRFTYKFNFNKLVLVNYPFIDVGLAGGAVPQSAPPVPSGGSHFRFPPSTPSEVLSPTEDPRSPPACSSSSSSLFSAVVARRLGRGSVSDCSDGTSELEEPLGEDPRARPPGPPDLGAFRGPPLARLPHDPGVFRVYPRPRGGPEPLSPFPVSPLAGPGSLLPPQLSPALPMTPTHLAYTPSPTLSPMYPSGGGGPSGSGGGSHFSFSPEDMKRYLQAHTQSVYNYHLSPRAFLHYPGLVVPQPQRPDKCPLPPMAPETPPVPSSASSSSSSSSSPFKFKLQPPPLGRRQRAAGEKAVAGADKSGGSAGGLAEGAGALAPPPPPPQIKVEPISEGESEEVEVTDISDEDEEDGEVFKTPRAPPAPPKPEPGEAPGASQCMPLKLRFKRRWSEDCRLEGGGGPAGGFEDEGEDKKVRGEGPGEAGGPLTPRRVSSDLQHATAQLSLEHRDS
Conditions: protein: recombinant; tags: N-terminal GST; dsDNA, one strand shown. The procedure, abridged:
as §1

For the next test, the target named is T7, ETV3L (Homo sapiens, UniProt Q6ZN32 1-361).
T7 sequence: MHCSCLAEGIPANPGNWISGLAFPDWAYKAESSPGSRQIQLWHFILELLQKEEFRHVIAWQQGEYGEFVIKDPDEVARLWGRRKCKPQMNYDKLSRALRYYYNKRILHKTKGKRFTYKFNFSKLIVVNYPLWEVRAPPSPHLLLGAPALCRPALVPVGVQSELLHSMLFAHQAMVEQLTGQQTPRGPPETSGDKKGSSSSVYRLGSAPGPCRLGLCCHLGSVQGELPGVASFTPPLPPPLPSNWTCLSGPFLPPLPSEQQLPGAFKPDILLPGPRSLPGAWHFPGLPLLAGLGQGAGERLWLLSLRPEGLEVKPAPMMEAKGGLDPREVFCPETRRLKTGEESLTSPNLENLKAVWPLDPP
To be noted: protein: recombinant; tags: N-terminal GST; dsDNA, one strand shown. The procedure, abridged:
as §1

A further test has as its target T8, ETS2 (Homo sapiens, UniProt P15036 1-469).
T8 sequence: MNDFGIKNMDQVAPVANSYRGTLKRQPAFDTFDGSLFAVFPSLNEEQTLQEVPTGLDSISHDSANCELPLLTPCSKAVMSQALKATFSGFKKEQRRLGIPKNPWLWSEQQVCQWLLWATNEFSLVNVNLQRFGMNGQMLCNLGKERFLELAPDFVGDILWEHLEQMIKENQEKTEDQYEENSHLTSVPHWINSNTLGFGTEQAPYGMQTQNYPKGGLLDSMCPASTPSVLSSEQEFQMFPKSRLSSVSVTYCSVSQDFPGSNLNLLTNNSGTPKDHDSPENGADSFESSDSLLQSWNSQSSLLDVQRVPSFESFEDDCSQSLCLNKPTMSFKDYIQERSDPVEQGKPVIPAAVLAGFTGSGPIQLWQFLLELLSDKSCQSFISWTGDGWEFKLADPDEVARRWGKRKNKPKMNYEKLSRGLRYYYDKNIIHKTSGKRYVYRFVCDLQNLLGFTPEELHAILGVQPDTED
To be noted: protein: recombinant; tags: N-terminal GST; dsDNA, one strand shown. The procedure, abridged: as §1

In a further test the target is T9, SPDEF (Homo sapiens, UniProt O95238 1-335).
T9 sequence: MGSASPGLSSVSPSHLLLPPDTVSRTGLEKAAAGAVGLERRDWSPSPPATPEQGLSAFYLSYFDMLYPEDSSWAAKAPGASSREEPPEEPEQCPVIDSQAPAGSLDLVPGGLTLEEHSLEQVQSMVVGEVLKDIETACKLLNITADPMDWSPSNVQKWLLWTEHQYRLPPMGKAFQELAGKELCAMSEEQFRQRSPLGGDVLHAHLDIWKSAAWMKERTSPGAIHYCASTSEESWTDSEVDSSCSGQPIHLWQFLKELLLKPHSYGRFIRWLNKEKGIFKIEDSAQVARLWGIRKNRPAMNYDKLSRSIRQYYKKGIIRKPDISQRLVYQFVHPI
To be noted: protein: recombinant; tags: N-terminal GST; dsDNA, one strand shown. In a few lines: as §1

The target of a further test is T10, ETV7 (Homo sapiens, UniProt Q9Y603 1-341).
T10 sequence: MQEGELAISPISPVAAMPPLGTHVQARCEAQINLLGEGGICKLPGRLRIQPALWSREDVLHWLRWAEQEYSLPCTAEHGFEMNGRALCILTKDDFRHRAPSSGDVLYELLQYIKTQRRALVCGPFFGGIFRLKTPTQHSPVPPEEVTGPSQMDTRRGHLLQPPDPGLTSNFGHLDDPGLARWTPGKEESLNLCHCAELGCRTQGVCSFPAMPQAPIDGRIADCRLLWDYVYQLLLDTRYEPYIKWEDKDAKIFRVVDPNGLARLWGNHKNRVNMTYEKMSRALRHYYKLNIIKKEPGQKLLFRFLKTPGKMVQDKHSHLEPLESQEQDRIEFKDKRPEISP
Conditions: protein: recombinant; tags: N-terminal GST; dsDNA, one strand shown. The procedure, abridged: as §1

The next test has as its target T11, ELF5 (Homo sapiens, UniProt Q9UKW6-2 1-255).
T11 sequence: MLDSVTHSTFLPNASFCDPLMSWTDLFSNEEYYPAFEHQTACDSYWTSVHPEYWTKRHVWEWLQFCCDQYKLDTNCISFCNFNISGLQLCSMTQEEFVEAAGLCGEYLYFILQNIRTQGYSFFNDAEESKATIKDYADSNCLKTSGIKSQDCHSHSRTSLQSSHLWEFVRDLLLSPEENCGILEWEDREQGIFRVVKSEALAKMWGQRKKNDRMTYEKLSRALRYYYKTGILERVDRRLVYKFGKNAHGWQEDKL
To be noted: protein: recombinant; tags: N-terminal GST; dsDNA, one strand shown. The procedure, abridged:
as §1

The next test concerns the target T12, ETV3 (Homo sapiens, UniProt P41162-2 1-143).
T12 sequence: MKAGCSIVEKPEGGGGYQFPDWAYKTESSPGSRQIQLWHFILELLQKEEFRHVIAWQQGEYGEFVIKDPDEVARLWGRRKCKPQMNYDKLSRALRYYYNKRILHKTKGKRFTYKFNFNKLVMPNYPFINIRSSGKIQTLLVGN
To be noted: protein: recombinant; tags: N-terminal GST; dsDNA, one strand shown. In a few lines: as §1

The next test has as its target ETV6 (Homo sapiens, UniProt P41212 1-452). To be noted: protein: recombinant; tags: N-terminal GST; dsDNA, one strand shown. In a few lines: as §1

Sequence of ELF4 (Q99607 whole entry): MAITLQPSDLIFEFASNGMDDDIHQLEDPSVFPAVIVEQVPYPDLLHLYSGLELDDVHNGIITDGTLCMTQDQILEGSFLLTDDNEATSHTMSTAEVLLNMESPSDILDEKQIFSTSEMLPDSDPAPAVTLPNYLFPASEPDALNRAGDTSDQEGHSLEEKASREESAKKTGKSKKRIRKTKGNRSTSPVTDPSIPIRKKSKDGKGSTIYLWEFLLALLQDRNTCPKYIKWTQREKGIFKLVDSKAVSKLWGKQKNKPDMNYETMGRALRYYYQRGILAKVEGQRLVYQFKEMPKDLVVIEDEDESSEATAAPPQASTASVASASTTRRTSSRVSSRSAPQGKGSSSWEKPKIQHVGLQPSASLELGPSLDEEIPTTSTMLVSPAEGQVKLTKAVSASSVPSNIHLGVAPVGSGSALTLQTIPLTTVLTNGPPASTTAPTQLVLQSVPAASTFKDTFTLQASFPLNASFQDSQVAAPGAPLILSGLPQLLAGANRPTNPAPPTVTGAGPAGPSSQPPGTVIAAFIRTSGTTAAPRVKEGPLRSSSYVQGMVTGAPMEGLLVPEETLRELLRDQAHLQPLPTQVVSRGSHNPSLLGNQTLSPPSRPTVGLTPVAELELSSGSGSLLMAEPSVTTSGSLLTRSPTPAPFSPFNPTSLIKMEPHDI
Sequence of CRX (O43186 whole entry): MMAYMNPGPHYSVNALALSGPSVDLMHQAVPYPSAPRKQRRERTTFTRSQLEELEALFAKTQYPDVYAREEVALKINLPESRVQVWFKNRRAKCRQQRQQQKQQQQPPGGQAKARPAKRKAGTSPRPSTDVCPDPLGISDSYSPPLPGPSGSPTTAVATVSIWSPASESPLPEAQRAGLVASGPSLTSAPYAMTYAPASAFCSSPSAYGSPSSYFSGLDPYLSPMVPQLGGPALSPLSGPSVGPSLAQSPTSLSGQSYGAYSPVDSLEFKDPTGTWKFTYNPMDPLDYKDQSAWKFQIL
Sequence of HSF1 (Q00613 whole entry): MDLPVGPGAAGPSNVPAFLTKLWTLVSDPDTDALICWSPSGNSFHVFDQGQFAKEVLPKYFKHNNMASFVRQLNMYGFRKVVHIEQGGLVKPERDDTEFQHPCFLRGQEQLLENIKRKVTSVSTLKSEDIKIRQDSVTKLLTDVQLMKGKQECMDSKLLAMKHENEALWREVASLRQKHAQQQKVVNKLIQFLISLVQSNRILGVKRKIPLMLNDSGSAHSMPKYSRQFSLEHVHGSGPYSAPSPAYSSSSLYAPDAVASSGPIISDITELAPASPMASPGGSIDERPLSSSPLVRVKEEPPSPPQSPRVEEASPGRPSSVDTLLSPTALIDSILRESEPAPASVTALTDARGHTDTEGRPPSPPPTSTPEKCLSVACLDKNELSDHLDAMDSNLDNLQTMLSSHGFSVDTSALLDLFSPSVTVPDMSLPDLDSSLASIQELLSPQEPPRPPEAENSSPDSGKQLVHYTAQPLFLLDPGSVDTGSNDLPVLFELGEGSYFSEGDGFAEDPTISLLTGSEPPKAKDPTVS
Sequence of ETV5 (P41161 whole entry): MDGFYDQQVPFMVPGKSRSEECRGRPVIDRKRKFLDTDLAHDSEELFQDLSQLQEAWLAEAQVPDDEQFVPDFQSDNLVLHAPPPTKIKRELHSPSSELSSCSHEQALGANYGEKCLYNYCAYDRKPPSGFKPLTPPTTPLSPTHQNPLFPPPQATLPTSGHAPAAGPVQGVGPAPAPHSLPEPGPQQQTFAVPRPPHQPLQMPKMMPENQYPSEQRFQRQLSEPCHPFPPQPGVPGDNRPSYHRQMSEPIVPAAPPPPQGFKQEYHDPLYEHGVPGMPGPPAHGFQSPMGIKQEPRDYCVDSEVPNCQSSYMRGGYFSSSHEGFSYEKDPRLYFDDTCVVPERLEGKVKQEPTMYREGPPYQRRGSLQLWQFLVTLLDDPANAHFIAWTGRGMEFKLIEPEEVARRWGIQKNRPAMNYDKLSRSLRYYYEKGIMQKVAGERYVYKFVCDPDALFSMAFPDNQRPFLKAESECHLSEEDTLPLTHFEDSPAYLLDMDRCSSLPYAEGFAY
Sequence of ETV6 (P41212 whole entry): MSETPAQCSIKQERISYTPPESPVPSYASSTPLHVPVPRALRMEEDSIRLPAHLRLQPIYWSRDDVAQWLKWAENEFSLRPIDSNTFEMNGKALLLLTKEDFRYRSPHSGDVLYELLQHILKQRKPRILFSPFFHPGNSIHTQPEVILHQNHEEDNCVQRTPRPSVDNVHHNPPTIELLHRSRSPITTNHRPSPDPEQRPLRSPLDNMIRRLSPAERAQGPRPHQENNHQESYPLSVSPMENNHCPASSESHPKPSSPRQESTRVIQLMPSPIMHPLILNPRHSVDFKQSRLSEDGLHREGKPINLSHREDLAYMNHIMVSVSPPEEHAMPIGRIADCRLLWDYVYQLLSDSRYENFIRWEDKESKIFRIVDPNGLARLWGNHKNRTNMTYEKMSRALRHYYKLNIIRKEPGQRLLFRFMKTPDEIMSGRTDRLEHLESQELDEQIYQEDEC
Sequence of ETV1 (P50549 whole entry): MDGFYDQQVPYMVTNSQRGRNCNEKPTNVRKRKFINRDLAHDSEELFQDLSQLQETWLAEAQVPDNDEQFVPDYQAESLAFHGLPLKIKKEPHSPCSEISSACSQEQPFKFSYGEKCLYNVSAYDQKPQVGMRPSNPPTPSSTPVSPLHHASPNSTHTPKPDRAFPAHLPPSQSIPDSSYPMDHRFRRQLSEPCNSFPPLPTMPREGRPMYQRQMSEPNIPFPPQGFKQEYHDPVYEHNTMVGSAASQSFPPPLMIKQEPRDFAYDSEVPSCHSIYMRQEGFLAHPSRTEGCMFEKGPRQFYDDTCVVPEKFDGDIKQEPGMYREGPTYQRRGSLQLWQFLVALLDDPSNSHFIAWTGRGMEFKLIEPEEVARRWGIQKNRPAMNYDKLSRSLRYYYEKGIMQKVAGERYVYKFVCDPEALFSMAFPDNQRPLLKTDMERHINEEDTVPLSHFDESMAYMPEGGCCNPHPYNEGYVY

Consider AGATTT, for which the binding signal in the test with FEV was 1.16 fold enrichment (6-mer frequency, TF over GST control); in the test with ETV5, 1.2 fold enrichment (6-mer frequency, TF over GST control); with HSF1, 1.75 fold enrichment (6-mer frequency, TF over GST control); with SPIC, 1.06 fold enrichment (6-mer frequency, TF over GST control); in the test with ELF4 it was 1.16 fold enrichment (6-mer frequency, TF over GST control); with ELK4 it was 1.25 fold enrichment (6-mer frequency, TF over GST control). For the same sequence, the binding signal in the test with ETV2 was 1.05 fold enrichment (6-mer frequency, TF over GST control); in the test with ELF3, 1.21 fold enrichment (6-mer frequency, TF over GST control); in the test with CRX, 1.84 fold enrichment (6-mer frequency, TF over GST control); with ETV1, 1.15 fold enrichment (6-mer frequency, TF over GST control); with ERF it was 1.2 fold enrichment (6-mer frequency, TF over GST control); in the test with ETV3L, 1.17 fold enrichment (6-mer frequency, TF over GST control). Also, the binding signal in the test with ETS2 is 1.17 fold enrichment (6-mer frequency, TF over GST control); in the test with SPDEF, 1.05 fold enrichment (6-mer frequency, TF over GST control); with ETV7 it was 1.16 fold enrichment (6-mer frequency, TF over GST control); with ELF5, 1.22 fold enrichment (6-mer frequency, TF over GST control); with ETV3, 1.05 fold enrichment (6-mer frequency, TF over GST control); with ETV6, 1.11 fold enrichment (6-mer frequency, TF over GST control).
